Measured values reported in PubChem BioAssay AID2732 (Emory University Molecular Libraries Screening Center, 2010).
Values joined by “and” are separate entries in the source; they are usually repeats but may differ in a detail not shown here. Equal values may be shown once. About 8,200 (3.7%) of roughly 220,000 compounds were called active. This is one part of a sample in which actives are shown more often than they occur.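 How the source made its calls: active means compounds that reduced the stress-induced luciferase reporter signal by more than about 70% of percent inhibition (limit read from the data); inactive means the rest.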

Assay: blockers of ER-stress CHOP reporter expression – cell-based, unfolded protein response, luciferase reporter, primary screen (AID 2732);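 further: 0% = tunicamycin plus vehicle and 100% = wells without tunicamycin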
Conditions: CHO-K1 CHOP-promoter luciferase, tunicamycin-induced, 15-18 h; at 10 µM; hits give high values

Row | SMILES | inhibition
1 | O=C(Cn1c[n+](CC(=O)c2ccc([N+](=O)[O-])cc2)cn1)c1ccc([N+](=O)[O-])cc1 | -15.2% (inactive) and -12.2% (inactive)
2 | COc1ccc(C2CC(c3ccccc3)=NN2C(=O)c2ccc(Cl)c([N+](=O)[O-])c2)cc1 (centres undefined) | -21.3% (inactive)
3 | Cc1cc(C)cc(OCc2nnc(SCC(=O)OC3CCCCC3)o2)c1 | 25.7% (inactive)
4 | O=c1c2ccccc2c(-c2ccccc2)nn1-c1ccccn1 | 38.6% (inactive)
5 | Cn1c(=O)c2c(nc(NCc3ccccc3)n2CC(N)=O)n(C)c1=O | 9.77% (inactive)
6 | COc1ccc(Nc2cc(=O)n(-c3ccccc3)c3c2c(=O)n(C)c(=O)n3C)cc1 | 7.22% (inactive)
7 | CCCc1nc2oc3c(=O)[nH]cnc3c2c2c1COC(C)(C)C2 | -14.7% (inactive)
8 | O=[N+]([O-])c1ccc(N=Cc2c(O)ccc3ccccc23)cc1 | 28.1% (inactive)
9 | Cc1cnc(NC(=O)c2ccccn2)s1 | 8.8% (inactive)
10 | Cn1c(=NC(=O)c2ccc3c(c2)OCCO3)sc2cc(S(C)(=O)=O)ccc21 | 91.9% (active)
11 | COCCN1C(=O)N[C@@H](c2ccccc2)C(C(=O)OC)=C1C | -1.22% (inactive)
12 | Cc1ccc(Cl)c(OCC(=O)NN2CCN(C)CC2)c1 | 5.66% (inactive)
13 | CCOC(=O)C1=C(C)N=C2c3ccccc3C(=O)C2C1c1ccc(Br)cc1 (centres undefined) | 93.1% (active)
14 | CC(C)(C)c1nnc(NC(=O)C2c3ccccc3Oc3ccccc32)s1 | 45.8% (inactive)
15 | O=C(NCc1ccc(F)cc1)C1CCC(CNc2c(N3CCOCC3)c(=O)c2=O)CC1 (centres undefined) | -4.35% (inactive)
16 | COc1ccc(Cn2cccc(NC(=O)Nc3ccc(C#N)cc3)c2=O)cc1 | 62.7% (inactive)
17 | CCCN(CCC)S(=O)(=O)c1ccc(C(=O)N2CC3CCC(CC3)C2)cc1 | 5.98% (inactive)
18 | O=C(Nc1ccc(S(=O)(=O)Nc2nccs2)cc1)c1cccc(S(=O)(=O)N2CCOCC2)c1 | -32.6% (inactive)
19 | CCCCCOc1ccc(/C=C/C(=O)NCCc2nc3ccccc3[nH]2)cc1OC | 70.7% (active)
20 | O=C(Oc1ccc(-c2nc(-c3ccccn3)no2)cc1)c1ccccc1 | 83.7% (active)
21 | CCOC(=O)c1cn(CC)c2cc(F)c(F)cc2c1=O | -15.5% (inactive)
22 | Cc1nc(SCC(=O)Nc2cc(C)on2)c2c3c(sc2n1)CCCC3 | 97.7% (active)
23 | Cc1ccccc1-c1nnn(CC(=O)c2ccc(S(=O)(=O)N3CCCC3)cc2)n1 | 76% (active)
24 | CC(=O)NC(=S)Nc1ccc(NC(=S)NC(=O)c2ccc([N+](=O)[O-])cc2)cc1 | -4.53% (inactive)
25 | O=C(NC1CCN(Cc2ccccc2)CC1)c1ccccc1F | 22.9% (inactive)

Row | SMILES | inhibition
26 | CC(C)(C)c1cc(NC(=O)NN2CCOCC2)nn1-c1c(Cl)cc(Cl)cc1Cl | 11.2% (inactive)
27 | COc1ccc2c(c1)C(C)=CC(C)(C)N2C(=O)CNCc1ccc2c(c1)OCO2 | 73.7% (active)
28 | CN(C(=O)CSc1nncc2ccccc12)C1CCCCC1 | 4.17% (inactive)
29 | CSc1nc(C)cc(SC(C(C)=O)C(=O)Nc2ccccc2)n1 (centres undefined) | 9.45% (inactive)
30 | Cn1cccc1-c1nc2ccccc2n1C | -2.65% (inactive)
31 | Cc1noc(C)c1CSCC(=O)Nc1nc2ccc(Oc3ccccc3)cc2s1 | 80.2% (active)
32 | Cn1cc(Cl)c(C(=O)NNC(=S)Nc2cccc(Cl)c2)n1 | 9.14% (inactive)
33 | O=C(NNC(=O)c1cnccc1C(F)(F)F)c1ccc(Cl)cc1 | -0.67% (inactive)
34 | COc1ccc(CCn2c(NN=C3CCCC3)nc3c2c(=O)[nH]c(=O)n3C)cc1 | -6.27% (inactive)
35 | Cc1cccc(NC(=S)NC(=O)c2ccc(Br)o2)c1 | -36.1% (inactive)
36 | COCCOC(=O)C1=C(C)N=c2s/c(=C\c3cccs3)c(=O)n2C1c1cccs1 (centres undefined) | 4.98% (inactive)
37 | O=C(Nc1ccc2ccccc2c1)Nc1ccc2snnc2c1 | 79.2% (active)
38 | CC(C)CN(CC(C)C)CC(O)CN(c1ccccc1)S(=O)(=O)c1ccccc1[N+](=O)[O-] (centres undefined) | 6.94% (inactive)
39 | Cc1ccc(-c2csc(-c3c[nH]c4ccccc34)n2)cc1 | 98.1% (active)
40 | O=c1c2c3c(sc2n(CCN2CCCC2)c(=O)n1Cc1ccccc1)CCCCC3 | 44.2% (inactive)
41 | CCN(CC)CCNCC(=O)Nc1ccc(Oc2ccccc2)cc1 | -16.4% (inactive)
42 | CCc1ccnc(NS(=O)(=O)c2ccc3c(c2)OCCO3)c1 | 16.7% (inactive)
43 | Nc1nnn(CC(=O)N/N=C/c2ccccc2)n1 | 9.73% (inactive)
44 | CCn1c(=O)c([N+](=O)[O-])c(NCc2ccc3c(c2)OCO3)c2ccccc21 | 22.4% (inactive)
45 | O=C1CC2(CC(c3ccc(Cl)cc3)=NO2)C(=O)N1c1ccccc1 (centres undefined) | 18.6% (inactive)
46 | Cn1c2ccccc2c(=O)c2c(=O)n(Cc3ccco3)c(COc3ccccc3)nc21 | -34.3% (inactive)
47 | Cc1cccc(N2CCN(Cc3nc(C4CC4)no3)CC2)n1 | -7.46% (inactive)
48 | NC(=O)c1ccc(NC(=O)COC(=O)c2ccc([N+](=O)[O-])cc2)cc1 | 4.31% (inactive)
49 | Cc1[nH]n(C)c(=O)c1C(=O)c1c(-c2c(Cl)cccc2Cl)noc1C | -56.3% (inactive)
